# Experimental data published in PubChem BioAssay (Tox21).
# Results filed as inconclusive are left out. Where a call stands in place of a potency, no number is given. Unmarked numbers belong to inactive results. The source made the active and inactive calls. Unless noted, calls come from the whole dose curve.
# How the values were obtained:
# [1] = qHTS assay to identify small molecule agonists of the peroxisome proliferator-activated receptor delta (PPARd) signaling pathway - cell viability counter screen (AID 743211; active = well fitted curve in the direction sought with a large enough effect in the repeat runs; an effect the other way counts as inactive or inconclusive; note: nearly all actives have a fitted effect of over 55% in size)
# Procedure, shortened: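 Multiplexed format: after the 2 h room-temperature LiveBLAzer B/G FRET step, CellTiter-Glo was added to the same wells. Luminescence after 30 min gave cell viability; compound exposure was 17 h at 37C.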
# [2] = qHTS assay to identify small molecule antagonists of the peroxisome proliferator-activated receptor delta (PPARd) signaling pathway - cell viability counter screen (AID 743213; active = well fitted curve in the direction sought with a large enough effect in the repeat runs; an effect the other way counts as inactive or inconclusive; note: nearly all actives have a fitted effect of over 50% in size)
# Procedure, shortened: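 CellTiter-Glo was added to PPARd-bla HEK293H wells following 17 h compound treatment in the presence of 300 nM L165041. Luminescence was recorded after 30 min at room temperature.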
# [3] = qHTS assay to identify small molecule agonists of the farnesoid-X-receptor (FXR) signaling pathway - cell viability counter screen (AID 743218; active = well fitted curve in the direction sought with a large enough effect in the repeat runs; an effect the other way counts as inactive or inconclusive; note: nearly all actives have a fitted effect of over 45% in size)
# Procedure, shortened: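 In GeneBLAzer FXR-UAS-bla HEK 293T cells, compounds act for 16 h at 37 C. Cell viability is then scored in the reporter wells by CellTiter-Glo, 30 min at RT, luminescence.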
# [4] = qHTS assay to identify small molecule antagonists of the farnesoid-X-receptor (FXR) signaling pathway - cell viability counter screen (AID 743221; active = well fitted cell-killing curve with a large enough effect in the repeat runs, not every such curve was filed as active; note: nearly all actives have a fitted effect of over 50% in size)
# Procedure, shortened: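 CellTiter-Glo, 30 min RT, luminescence; same wells as the LiveBLAzer FRET read. Cells: FXR-UAS-bla HEK 293T. Treatment: compound with chenodeoxycholic acid 50 uM final, 16 h at 37 C.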
# [5] = qHTS assay to identify small molecule agonists of the vitamin D receptor (VDR) signaling pathway - cell viability counter screen (AID 743224; active = well fitted curve in the direction sought with a large enough effect in the repeat runs; an effect the other way counts as inactive or inconclusive; note: series mostly up to about 63 µM; nearly all actives have a fitted effect of over 50% in size)
# Procedure, shortened: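 VDR-bla cell line, quantitative HTS format; 16 h compound incubation (37C, 5% CO2); ATP-based CellTiter-Glo luminescence measured in the reporter assay wells.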
# [6] = qHTS assay to identify small molecule antagonists of the vitamin D receptor (VDR) signaling pathway - cell viability counter screen (AID 743225; active = well fitted curve in the direction sought with a large enough effect in the repeat runs; an effect the other way counts as inactive or inconclusive; note: nearly all actives have a fitted effect of over 50% in size)
# Procedure, shortened: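 Cytotoxicity toward the VDR-bla HEK 293T line was scored by ATP-based CellTiter-Glo luminescence, read in the wells already used for the beta-lactamase readout after 16 h compound treatment under 3 nM 1-alpha,25-dihydroxyvitamin D3 stimulation.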
# [7] = qHTS assay to identify small molecule agonists of the NFkB signaling pathway - cell viability counter screen (AID 1159515); note: series mostly up to about 61 µM; nearly all actives have a fitted effect of over 55% in size
# Procedure, shortened: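 Viability in NFkB-bla ME-180 cells was measured by CellTiter-Glo luminescence, 30 min room temperature, in wells already treated 5 hr with compounds and read for reporter FRET.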
# [8] = qHTS assay to identify small molecule agonists of the endoplasmic reticulum stress response signaling pathway (AID 1159516; active = well fitted activation curve with a large enough effect in the signal ratio in the repeat runs, not every such curve was filed as active; the % refers to the signal ratio)
# Procedure, shortened: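 ER stress element reporter (bla) in HeLa. 1,500 cells/well, overnight attachment; 5 hr compound; 2 hr RT substrate; dual-emission fluorescence.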
# [9] = qHTS assay to identify small molecule agonists of the endoplasmic reticulum stress response signaling pathway - cell viability counter screen (AID 1159517)
# Procedure, shortened: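 Luminescence readout: CellTiter-Glo, 30 min RT, same wells as the ESRE-bla reporter read. HeLa ESRE-bla, 1,500 cells/well, o/n 37 C; cpd 5 hr 37 C/5% CO2.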
# [10] = qHTS assay to identify small molecule antagonists of the retinoid-related orphan receptor gamma (ROR-gamma) signaling pathway - cell viability counter screen (AID 1159520; active = well fitted curve in the direction sought with a large enough effect in the repeat runs; an effect the other way counts as inactive or inconclusive; note: nearly all actives have a fitted effect of over 50% in size)
# Procedure, shortened: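 Tet-on ROR gamma CHO cells (1,000/well) were plated 4 hr, given compounds in DMSO for 2 hr at 37 C, then induced with 1 uM final doxycycline for 16 hr. Viability was read as ATP by CellTiter-Glo luminescence after 30 min.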
# [11] = qHTS assay to identify small molecule agonists of the AP-1 signaling pathway - cell viability counter screen (AID 1159525); note: nearly all actives have a fitted effect of over 55% in size
# Procedure, shortened: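 ME-180 AP-1-bla, 2500 cells/well, Opti-MEM + 0.5% dialyzed FBS; overnight 37 °C; cpd 15-pt titration, 5 h 37 °C; CellTiter-Glo 30 min RT; luminescence read; normalised to TOAB and DMSO controls.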
# [12] = qHTS assay to identify small molecule agonists of the AP-1 signaling pathway (AID 1159526)
# [13] = target: Retinoic acid receptor RXR-alpha (Homo sapiens) (UniProt P19793); test: qHTS assay to identify small molecule agonists of the RXR signaling pathway (AID 1159527); note: nearly all actives have a fitted effect of over 35% in size
# Retinoic acid receptor RXR-alpha (Homo sapiens), sequence (P19793 whole entry, looked up): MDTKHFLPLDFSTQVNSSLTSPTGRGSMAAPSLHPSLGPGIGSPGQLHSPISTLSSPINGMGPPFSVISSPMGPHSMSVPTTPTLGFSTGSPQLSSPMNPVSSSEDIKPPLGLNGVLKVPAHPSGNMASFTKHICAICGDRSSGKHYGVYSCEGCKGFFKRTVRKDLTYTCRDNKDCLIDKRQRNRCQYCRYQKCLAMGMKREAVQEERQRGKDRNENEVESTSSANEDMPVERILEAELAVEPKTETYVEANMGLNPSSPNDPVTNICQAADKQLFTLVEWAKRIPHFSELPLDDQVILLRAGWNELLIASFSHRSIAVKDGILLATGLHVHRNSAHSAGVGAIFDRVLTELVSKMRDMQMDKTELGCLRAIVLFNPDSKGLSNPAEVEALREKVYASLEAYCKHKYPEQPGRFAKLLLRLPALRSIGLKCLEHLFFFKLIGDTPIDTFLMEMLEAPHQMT
# Procedure, shortened: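 Reporter activation is measured as beta-lactamase activity via FRET substrate cleavage (emission 460/530 nm) in HEK 293T cells expressing an RXR-alpha-driven bla construct, following 16 hr compound exposure at 37 C.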
# [14] = target: Peroxisome proliferator-activated receptor delta (Homo sapiens) (UniProt Q03181); test: qHTS assay to identify small molecule agonists of the peroxisome proliferator-activated receptor delta (PPARd) signaling pathway (AID 743212)
# Peroxisome proliferator-activated receptor delta (Homo sapiens), sequence (Q03181 whole entry, looked up): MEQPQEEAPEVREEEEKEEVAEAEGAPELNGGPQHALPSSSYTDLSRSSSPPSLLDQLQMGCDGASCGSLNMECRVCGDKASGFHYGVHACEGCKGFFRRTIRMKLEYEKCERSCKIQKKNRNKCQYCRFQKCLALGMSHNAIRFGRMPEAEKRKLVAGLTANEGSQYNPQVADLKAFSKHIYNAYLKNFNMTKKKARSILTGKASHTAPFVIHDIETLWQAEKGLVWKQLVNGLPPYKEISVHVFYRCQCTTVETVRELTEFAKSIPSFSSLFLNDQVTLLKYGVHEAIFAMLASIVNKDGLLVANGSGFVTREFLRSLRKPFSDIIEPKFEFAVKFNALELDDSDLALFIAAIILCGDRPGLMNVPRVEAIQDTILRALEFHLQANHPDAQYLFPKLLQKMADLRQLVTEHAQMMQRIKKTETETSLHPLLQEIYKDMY
# Procedure, shortened: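 GeneBLAzer PPARd UAS-bla HEK293H cells (beta-lactamase reporter under UAS control), plated and rested 5 h at 37 C, then exposed to compounds in DMSO at 37 C; LiveBLAzer B/G FRET substrate added, 2 h room temperature, fluorescence read.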
# [15] = target: Peroxisome proliferator-activated receptor delta (Homo sapiens) (UniProt Q03181); test: qHTS assay to identify small molecule antagonists of the peroxisome proliferator-activated receptor delta (PPARd) signaling pathway (AID 743215; active = well fitted inhibition curve with a large enough effect in the signal ratio in the repeat runs, not every such curve was filed as active; the % refers to the signal ratio;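 note: cells stimulated with agonist L165041 at 300 nM final during compound exposure; series mostly up to about 62 µM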)
# Procedure, shortened: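 Antagonist-mode beta-lactamase reporter screen: HEK293H cells with UAS-bla under PPARd control, stimulated by 300 nM L165041 (final) alongside test compound for 17 h at 37 C, then FRET fluorescence after 2 h substrate incubation.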
# [16] = target: Bile acid receptor (Homo sapiens) (UniProt Q96RI1); test: qHTS assay to identify small molecule antagonists of the farnesoid-X-receptor (FXR) signaling pathway (AID 743217; active = well fitted inhibition curve with a large enough effect in the signal ratio in the repeat runs, not every such curve was filed as active; the % refers to the signal ratio)
# Bile acid receptor (Homo sapiens), sequence (Q96RI1 whole entry, looked up): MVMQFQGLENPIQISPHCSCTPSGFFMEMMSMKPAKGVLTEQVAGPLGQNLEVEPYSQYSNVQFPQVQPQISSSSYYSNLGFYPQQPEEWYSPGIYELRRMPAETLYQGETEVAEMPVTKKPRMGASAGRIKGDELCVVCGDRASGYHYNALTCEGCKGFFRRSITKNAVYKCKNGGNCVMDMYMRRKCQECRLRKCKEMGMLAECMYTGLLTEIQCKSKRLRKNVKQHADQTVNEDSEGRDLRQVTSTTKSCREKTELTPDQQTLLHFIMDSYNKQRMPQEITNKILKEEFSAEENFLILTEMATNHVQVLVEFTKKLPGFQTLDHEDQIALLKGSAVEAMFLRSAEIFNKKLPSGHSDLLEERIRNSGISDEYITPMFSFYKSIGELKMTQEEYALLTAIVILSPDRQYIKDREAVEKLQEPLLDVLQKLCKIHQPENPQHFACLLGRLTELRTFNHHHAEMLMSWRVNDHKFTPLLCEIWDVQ
# Procedure, shortened: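 Beta-lactamase reporter under UAS control in HEK 293T cells; compound exposure 16 h at 37 °C in the presence of chenodeoxycholic acid (50 uM final); signal from B/G FRET substrate after 2 h at room temperature.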
# [17] = target: Bile acid receptor (Homo sapiens) (UniProt Q96RI1); test: qHTS assay to identify small molecule agonists of the farnesoid-X-receptor (FXR) signaling pathway (AID 743220; active = well fitted activation curve with a large enough effect in the signal ratio in the repeat runs, not every such curve was filed as active; the % refers to the signal ratio)
# Procedure, shortened: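 Beta-lactamase reporter under UAS control in GeneBLAzer FXR HEK 293T cells (5000/well) measured with LiveBLAzer FRET substrate after 2 h at room temperature. Compound exposure lasted 16 h at 37C.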
# [18] = target: Vitamin D3 receptor (Homo sapiens) (UniProt P11473); test: qHTS assay to identify small molecule agonists of the vitamin D receptor (VDR) signaling pathway (AID 743222)
# Vitamin D3 receptor (Homo sapiens), sequence (P11473 whole entry, looked up): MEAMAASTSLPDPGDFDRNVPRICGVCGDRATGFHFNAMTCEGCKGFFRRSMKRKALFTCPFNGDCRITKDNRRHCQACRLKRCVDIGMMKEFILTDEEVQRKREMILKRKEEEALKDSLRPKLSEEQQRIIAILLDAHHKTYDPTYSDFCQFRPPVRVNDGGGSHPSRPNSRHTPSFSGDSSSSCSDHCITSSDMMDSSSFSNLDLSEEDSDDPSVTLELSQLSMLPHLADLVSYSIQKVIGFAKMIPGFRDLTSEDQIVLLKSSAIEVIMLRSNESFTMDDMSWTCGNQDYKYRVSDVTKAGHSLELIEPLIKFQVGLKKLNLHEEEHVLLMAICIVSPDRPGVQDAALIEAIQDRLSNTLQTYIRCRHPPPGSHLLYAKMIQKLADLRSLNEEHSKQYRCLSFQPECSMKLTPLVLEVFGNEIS
# Procedure, shortened: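 Agonist activity measured in VDR-bla reporter cells. Exposure 16 h, 37C, 5% CO2; detection by B/G FRET substrate, 2 h RT.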
# [19] = target: Vitamin D3 receptor (Homo sapiens) (UniProt P11473); test: qHTS assay to identify small molecule antagonists of the vitamin D receptor (VDR) signaling pathway (AID 743223; active = well fitted inhibition curve with a large enough effect in the signal ratio in the repeat runs, not every such curve was filed as active; the % refers to the signal ratio)
# Procedure, shortened: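 After VDR-bla cells are plated and left 4 h at 37C, DMSO-dissolved compounds and 3 nM (final) calcitriol agonist are added. Incubation continues 16 h at 37C; FRET beta-lactamase substrate then develops 2 h at room temperature.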
# [20] = target: Nuclear receptor ROR-gamma (Homo sapiens) (UniProt P51449); test: qHTS assay to identify small molecule antagonists of the retinoid-related orphan receptor gamma (ROR-gamma) signaling pathway (AID 1159521; active = well fitted curve in the direction sought with a large enough effect in the repeat runs; an effect the other way counts as inactive or inconclusive)
# Procedure, shortened: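 Readout: ONE-Glo luciferase luminescence, 30 min at room temperature. System: Tet-on RORγ CHO, RORE-LUC. Sequence: compound 2 h, doxycycline 1 uM final, 16 h at 37 C.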
SMILES,Potency [1],Potency [2],Potency [3],Potency [4],Potency [5],Potency [6],Potency [7],Potency [8],Potency [9],Potency [10],Potency [11],Potency [12],Potency [13],Potency [14],Potency [15],Potency [16],Potency [17],Potency [18],Potency [19],Potency [20]
CCCCn1cc[n+](C)c1.[Cl][Fe-]([Cl])([Cl])[Cl],inactive,inactive,inactive,inactive,inactive,inactive,inactive,inactive,inactive,inactive,inactive,inactive,inactive,,,,,,,
COP(=S)(NC(C)C)Oc1ccc(C)cc1[N+](=O)[O-] (stereo not drawn),inactive,,inactive,inactive,inactive,inactive,inactive,inactive,inactive,inactive,inactive,inactive,,inactive,inactive,inactive,inactive,inactive,inactive,
CC1CN1 (stereo not drawn),inactive,,inactive,inactive,inactive,,inactive,inactive,inactive,inactive,inactive,inactive,inactive,inactive,inactive,,,,,
COC(=O)c1cc(Oc2ccc(Cl)cc2Cl)ccc1[N+](=O)[O-],inactive,inactive,inactive,inactive,inactive,,inactive,inactive,inactive,,inactive,inactive,,inactive,inactive,inactive,inactive,,,54.5 µM (active)
C[C@H]1[C@H](c2ccc(Cl)cc2)SC(=O)N1C(=O)NC1CCCCC1,inactive,,,inactive,,,inactive,inactive,inactive,,inactive,inactive,,,,,,inactive,,48.6 µM (active)
CC(=O)[O-].CC(=O)[O-].CC(=O)[O-].[Cr+3],inactive,inactive,inactive,inactive,inactive,inactive,inactive,inactive,inactive,inactive,inactive,,inactive,,,,,,,
CC1(C)C(C=C(Cl)Cl)C1C(=O)OC(C#N)c1ccc(F)c(Oc2ccccc2)c1 (stereo not drawn),inactive,inactive,,inactive,inactive,,inactive,inactive,inactive,inactive,inactive,,,inactive,inactive,,,,,
CCCN,inactive,inactive,,,,,inactive,inactive,inactive,inactive,inactive,inactive,,,,,,,,
